From PubChem BioAssay
This excerpt belongs to a sample that is enriched for hits.
Pf Dd2 growth: inhibitors of Plasmodium falciparum Dd2 growth; P. falciparum Dd2 growth, SYBR Green, 72 h; Potency, µM (series often up to 28.9 µM), most hits filed as inhibitors; hit rate 4.3% among 120,000; active = well fitted inhibition curve with a large enough effect; also: nearly all actives have a fitted effect of over 65% in size
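Readout: SYBR Green fluorescence, 485 nm excitation, 535 nm emission, after ~16 h lysis at 37C. Before that, Dd2-infected red cells (2.5% hematocrit) grew 72 h with compound, 29 uM top final concentration.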
Of the large screens only hits and unclear results are named; the others gave an inactive call.

O=C(Nc1ccccc1)c1cnc2n1CCN(Cc1cccc(O)c1)CC2	none
COc1cccc(CNC(=O)N2CC(c3noc(-c4ccncc4)n3)C2)c1	Pf Dd2 growth 8.9µM
CC1CCN(C(=O)C2CCN(c3nc(-c4ccccc4)nc4c3CCC4)CC2)CC1	none
CNC(=O)[C@@H]1CN(C(=O)c2ccn(C)n2)C[C@H]1COC	none
CCS(=O)(=O)N1C[C@@H](Oc2ccccc2)C[C@H]1C(=O)NC	none
COCCNC(=O)CSc1c2c(nc3cc(Cl)ccc13)CCCC2	none
NS(=O)(=O)c1ccc(C(=O)N2CCC3(CC2)Nc2ccccc2NC3=O)cc1	none
Cn1nccc1C(=O)N1CC(CNC(=O)c2ccccc2)C2(C1)CN(c1ccccc1)C2 (configuration not stated)	Pf Dd2 growth 12.6µM
O=c1cc(N2CCOCC2)oc2c(-c3cccc4[nH]ccc34)nccc12	none
COc1ccc(OCC(=O)NCC(c2ccc(Cl)cc2)N2CCCCC2)cc1 (configuration not stated)	Pf Dd2 growth 7.9µM
CN1CCC(N[C@@H]2CCC[C@@H](C(=O)NC3CC3)CC(=O)N(C)C2)CC1	none
CCc1cccc(NS(=O)(=O)c2ccc3c(c2)CC(C)N3C(=O)C2CC2)c1 (configuration not stated)	none
COc1cc(CNCCOc2cccnc2)ccc1OCC(O)CN1CCSCC1 (configuration not stated)	none
CC1=NOC2(CCN(Cc3ccccc3)CC2)C1	none
CC[C@@H]1[C@@H](NC(=O)CC2Cc3ccccc3C2)[C@@H]2CCO[C@H]12	none
CCOc1ccccc1NC(=O)CSC1=Nc2ccccc2C2=NC(CC(=O)NC3CCCCC3)C(=O)N12 (configuration not stated)	Pf Dd2 growth 11µM
COCCc1noc(C2Cc3ccccc3N2C(=O)Nc2cc(OC)cc(OC)c2)n1 (configuration not stated)	none
CC(C(=O)NC1CCN(c2cnn(C)c(=O)c2)CC1)c1ccccc1 (configuration not stated)	none
COc1ccc(OC)c(CCNC(=O)c2c(C)oc3ncn(C)c(=O)c23)c1	none
O=C(NCc1ccc(F)cc1)C1CCc2nnc(-c3ccc(Cl)nc3)n21 (configuration not stated)	Pf Dd2 growth 7.1µM
COc1ccc(CN2C[C@H]3CN(Cc4ccc(Cl)cc4)CCN3C2=O)cc1	none
CCCCc1nn(CC(=O)NCC2Cc3ccccc3CN2C)c(=O)n1CC (configuration not stated)	none
CC(C)C1CN(CC2CCC(N)CC2)CCC(=O)N1Cc1ccc(F)cc1 (configuration not stated)	none
Cc1ccc(Cl)cc1-n1ncc2c(NCCCc3ccccc3)ncnc21	none
Cc1ccsc1C(=O)N1CCc2c(nc3cc[nH]n3c2=O)C1	none
COc1ccc(NC(=O)c2ccc3c(SCC(=O)O)c4c(nc3c2)CCC4)c(OC)c1	none
O=C1NC(=NC2CCCC2)C2(CCCN(Cc3cccnc3)C2)N1c1cccnc1 (configuration not stated)	none
O=C(c1ccc(CSc2ncccn2)o1)N1CCC2(CCOCC2)CC1	none
CC(C)C1CN(c2ccc(C#N)cn2)CCC(=O)N1Cc1ccc(F)cc1 (configuration not stated)	none
CCCNC(=O)N(C1CCOCC1)C1CCN(C(=O)Cc2ccccc2Cl)CC1	none
COc1ccc(C(=O)N[C@@H]2CN(c3ncccn3)C[C@H]2CN(C)C)c(OC)n1	none
CCCN1CCN(CCCNC(=O)Cn2c(-c3cccs3)cc3cc(Cl)ccc32)CC1	Pf Dd2 growth 8.9µM
O=C1CC2CCN(Cc3ccc(F)cc3)CC2CCN1 (configuration not stated)	none
N#Cc1cccc(CN2CCOC[C@H](O)C2)c1	none
CCOC(=O)c1cc(-c2ccccc2)n(CC(=O)Nc2cc(Cl)c(OC)cc2OC)c1C	none
CCC(=O)C1=C(c2ccc(F)cc2)N(C(=O)CC)n2cnnc2S1	Pf Dd2 growth 4.47µM
Cc1ccc2c(CN3CCN(Cc4ccccc4Cl)CC3)cc(=O)oc2c1	none
CCCCN(CC)CCCNC(=O)c1cn(C)c(=O)c2c1c1ccccc1n2C	none
Cc1ccc(S(=O)(=O)N2CCC(C(=O)Nc3ccc(Oc4ccccc4)cc3)CC2)cc1	none
COC(=O)CC1c2cc(OC)c(OC)cc2CCN1C(=O)Nc1ccc(C)cc1Cl (configuration not stated)	none
O=C(c1ccccc1F)N1CC(Oc2ccc(F)c(F)c2)C1	none
O=C(NCC1(c2ccccc2F)CCCC1)[C@H]1CCC[C@@H](O)C1	none
O=C1NC(=NC2CCCCC2)C2(CCN([S+](=O)([O-])c3ccccc3)C2)N1c1cc(F)cc(F)c1 (configuration not stated)	none
COc1ccc(Cl)cc1NC(=O)N1CC(=O)Nc2sc3c(c2C1c1ccccc1)CCCC3 (configuration not stated)	Pf Dd2 growth 11µM
CN1CCOc2nc(-c3ccc(Oc4ccccc4)cc3)ncc2C1=O	Pf Dd2 growth 5µM
O=C(CSc1nccn1Cc1ccco1)Nc1cc(C(F)(F)F)ccc1Cl	none
